In PubChem BioAssay AID686979 (National Center for Advancing Translational Sciences (NCATS), 2013):
Hit rate of the full screen: of about 420,000 compounds, about 50,000 (12%) were called active. Where a call stands in place of a potency, no number is given. Not shown: some 26% with an inconclusive outcome. This is one part of a sample in which actives are shown more often than they occur. Calls come from the whole dose curve; as a rule, active = well fitted inhibition curve with a large enough effect; inconclusive = small, poorly fitted or top-dose-only effect; inactive = flat fitted curve, though single readings scatter.

assay: qHTS for Inhibitors of human tyrosyl-DNA phosphodiesterase 1 (TDP1): qHTS in cells in presence of CPT; conditions: chicken DT40 Tdp1-/-;hTDP1 cells + 20 nM CPT, ATP luminescence, 48 h; series mostly up to 46.2 µM; note: nearly all actives have a fitted effect of over 55% in size
Summary of the method: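 Cell growth measured by CellTiter-Glo luminescence after a minimum 48 h, 37 C compound exposure with 20 nM CPT in Tdp1-knockout DT40 cells stably expressing hTDP1, seeded 400/well; qHTS titration format.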
Potency is the fitted concentration of half-maximal effect.

Row | SMILES | Potency
1 | CCOc1cc(/C=C2\C(=N)N3N=C(C)SC3=NC2=O)ccc1OCCOc1ccccc1 | inactive
2 | Cc1ccc(/C=N/NC(=O)COc2ccccc2-c2ccccc2)cc1 | 0.164 µM (active)
3 | O=c1[nH]c(N2CCOCC2)nc2ccccc12 | inactive
4 | O=C(NC(Cc1ccccc1)C(=O)O)/C(=C\c1ccccc1)NC(=O)c1ccco1 (stereo unspecified) | inactive
5 | CCOc1ccc(NC(=S)N2CCCCCC2)cc1 | inactive
6 | O=C(c1cc(-c2ccc(O)cc2)on1)N1CCOCC1 | inactive
7 | C/C(CC(=O)Nc1cccc(F)c1)=N\NC(=O)C(=O)NC1CCCCC1 | inactive
8 | c1ccc(Cc2ccc(OCCn3ccnc3)cc2)cc1 | 20.6 µM (active)
9 | O=C(Cc1ccccc1)Nc1cccc(NC(=O)c2ccccc2)c1 | inactive
10 | COc1ccc(-c2csc(C(O)c3cccc(Cl)c3)n2)cn1 (stereo unspecified) | 16.4 µM (active)
11 | Cc1ccc(OCCNC(=O)CN2C(=O)NC3(CCCC3)C2=O)cc1 | inactive
12 | COc1ccc(S(=O)(=O)N(CC(=O)N/N=C/c2ccc(C(=O)O)cc2)Cc2ccccc2)cc1OC | inactive
13 | Cc1ccc(-n2ncc3c(NCCCn4ccnc4)ncnc32)cc1Cl | 20.6 µM (active)
14 | CCCCOc1ccc(C(C)(O)CCN2CCOCC2)cc1 (stereo unspecified) | inactive
15 | O=C(NC1CCCCC1)C1CCCN(S(=O)(=O)c2ccc(Br)s2)C1 (stereo unspecified) | inactive
16 | Cc1c(C)n(Cc2ccc(Cl)cc2)c2ccc(C(=O)NCCCN3CCOCC3)cc12 | 23.1 µM (active)
17 | Cc1nn(C(C)CC(=O)O)c(C)c1C (stereo unspecified) | inactive
18 | O=C(c1cc2cc(Br)cc(Br)c2oc1=O)N1CCOCC1 | inactive
19 | COc1ccc(NC(=O)CC2C(=O)NC3CCCCC3N2C(=O)c2ccc(F)cc2)cc1 (stereo unspecified) | inactive
20 | CCOc1cc(/C=C(\C#N)C(=O)Nc2ccccc2C)ccc1OCc1cc(=O)n2nc(CC)sc2n1 | inactive
21 | COC(=O)COc1ccc(C2NC(=O)NC(C)=C2C(=O)NCc2ccccc2)cc1OC (stereo unspecified) | inactive
22 | N/C(=N\OS(=O)(=O)c1cccc([N+](=O)[O-])c1)c1ccncc1 | inactive
23 | Cn1nnnc1SCC(=O)Nc1cccc(S(=O)(=O)N2CCCCC2)c1 | inactive
24 | CN(C(=O)COC(=O)c1cc(=O)[nH]c2ccccc12)C1CCCCC1 | inactive
25 | O=C(NCc1ccccc1)c1ccc(S(=O)(=O)Nc2cccc(C(F)(F)F)c2)cc1 | inactive
26 | CC(C)(C)NC(=O)NC(=O)CN1CCC(Cc2ccccc2)CC1 | inactive

Row | SMILES | Potency
27 | CC(=O)OC[C@H]1O[C@@H](O[C@H]2[C@H](O)[C@@H](OC(=O)c3ccccc3C(=O)O)[C@H](O)O[C@@H]2COC(C)=O)[C@H](O)[C@@H](OC(=O)c2ccccc2C(=O)O)[C@@H]1O | inactive
28 | O=C(O)c1ccccc1-c1ccccc1C(=O)NCCc1ccccc1 | inactive
29 | CCCS(=O)(=O)c1ncc(Cl)c(C(=O)Nc2scc(-c3ccccc3)c2C(=O)OCC)n1 | 2.31 µM (active)
30 | CCCCCCCCC(=O)NCCOc1ccccc1 | inactive
31 | CCC1(C(=O)c2ccccc2)C(c2cccc([N+](=O)[O-])c2)C1(C(=O)OC)C(=O)OC (stereo unspecified) | 23.1 µM (active)
32 | Cc1noc(C)c1S(=O)(=O)N(C)Cc1ccccc1 | inactive
33 | COc1ccc(-c2csc(Nc3ccc(O)cc3)n2)cc1 | 10.3 µM (active)
34 | NC(=O)Nc1ccc(C(=O)OCC(=O)NC2CCCc3ccccc32)cc1 (stereo unspecified) | inactive
35 | CC(=O)C(CC(=O)N1CCCC1)C(=O)Nc1ccc(Cl)cc1 (stereo unspecified) | inactive
36 | C=CCn1c(CSc2nc3ccccc3s2)nnc1SCC(=O)NCc1ccco1 | inactive
37 | CC(c1ccccn1)N(CCN(C)C)C(=S)Nc1ccccc1F (stereo unspecified) | inactive
38 | Cc1ccc(-n2cnc3cc(C(=O)NCCC4=CCCCC4)ccc32)cc1Cl | 18.4 µM (active)
39 | Cc1cccc(-n2ccnc2SCC(=O)Nc2cccc3ccccc23)c1C | 23.1 µM (active)
40 | CC(C)Cn1cc(-c2cncc3nccn23)cn1 | inactive
41 | O=C(CNCCC1=CCCCC1)Nc1ccccc1N1CCCCCC1 | 20.6 µM (active)
42 | CC1CN(CC(=O)NC(C)c2ccccc2)CC(C)O1 (stereo unspecified) | inactive
43 | c1ccc2c(c1)CCc1snnc1-2 | inactive
44 | COC1=CC(=O)OC(C)(c2ccccc2)C1 (stereo unspecified) | inactive
45 | CCOc1cc(NC(=S)NCCCOC)c(OCC)cc1NC(=O)c1ccco1 | inactive
46 | N#Cc1cccc(CN2CCC(=O)N([C@H](CO)c3ccccc3)CC2)c1 | inactive
47 | CCOC(=O)C1=C(C)c2ccccc2OC1C(=O)OCC (stereo unspecified) | inactive
48 | O=C1CCN(C(=S)NCCc2ccccc2)CC1 | inactive
49 | CCOC(=O)c1c(C)[nH]c(CCC(=O)NCCCN2CCN(c3cc(C)ccc3C)CC2)c1C | 4.61 µM (active)
50 | CC(=O)N(OCc1ccc(OC(C)C)c(Cl)c1)C(C)=O | inactive
51 | C=CCc1ccccc1OCC(O)CN1CCN(CCO)CC1 (stereo unspecified) | inactive
52 | CN(Cc1cc2cc(F)ccc2[nH]1)Cc1nc(-c2cnccn2)no1 | inactive

Row | SMILES | Potency
53 | CCOC(=O)C1CCN(C(=O)COC(=O)C2CCN(S(=O)(=O)c3ccc4c(c3)OCCO4)CC2)CC1 | inactive
54 | NS(=O)(=O)c1ccc(CNC(=S)NC(=O)c2ccco2)cc1 | inactive
55 | COc1ccc(C(CC(=O)Nc2ccc(C)cc2)NC(=O)C(F)(F)F)cc1 (stereo unspecified) | inactive
56 | Cc1ccc2nc(CN3CCN(S(=O)(=O)c4ccc(C)c(C)c4)CC3)oc2c1 | inactive
57 | COc1ccc(OCCCON2C(=O)c3ccccc3C2=O)cc1 | inactive
58 | NNC(=O)c1nnn(-c2nonc2N)c1CN1CCCC1 | inactive
59 | CCC(C)[C@H](NC(=O)N1c2ccccc2NC(=O)[C@@H]1C(C)C)C(=O)N[C@@H](Cc1ccccc1)C(=O)O (stereo partly specified) | inactive
60 | CCOc1ccc(NS(=O)(=O)c2ccc(N)cc2)nn1 | inactive
61 | COc1ccc(CCN2C(=O)C(C)=C(C)C2=O)cc1OC | inactive
62 | Cc1nc(NC(=O)c2ccc3c(c2)OCCO3)ccc1Br | inactive
63 | CCN(C(=O)CN1CCN(Cc2ccccc2)CC1)c1c(N)n(Cc2ccccc2)c(=O)[nH]c1=O | 11.6 µM (active)
64 | Cc1ccc2nc3c(cc(C(=O)NC4CCCCC4)c(=N)n3C(C)C)c(=O)n2c1 | inactive
65 | Cc1cccc(OCCSc2nc3ccc(NC(=O)COc4ccccc4C)cc3s2)c1 | inactive
66 | O=C1CC2(CCCC2)Oc2ccc(Cl)cc21 | inactive
67 | COc1ccc(CNS(=O)(=O)c2ccc(-c3cnc(C4CC4)o3)cc2)cc1 | 14.6 µM (active)
68 | Cc1cccc(OCCC(=O)Nc2ccccc2C(N)=O)c1 | 9.2 µM (active)
69 | CCOC(=O)N1CCc2c(sc3c2C(=O)NC(c2ccccc2F)N3)C1 (stereo unspecified) | 20.6 µM (active)
70 | Cc1ccc(-c2cc(C(=O)Nc3nn[nH]n3)c3ccccc3n2)c(C)c1 | inactive
71 | Cc1cccc(NC(=O)C2CCN(C(=O)NC3CCCCC3)CC2)c1 | inactive
72 | Cc1ccc(C(=O)NNC(=O)CSc2nnc3ccccn23)cc1 | inactive
73 | CC(C)(C)C(=O)NC(NC(=S)Nc1ccc(S(N)(=O)=O)cc1)C(Cl)(Cl)Cl (stereo unspecified) | inactive
74 | O=C(Nc1ccon1)c1nc[nH]c1C(=O)NCc1ccccc1 | inactive
75 | COc1ccccc1CNS(=O)(=O)CC12CCC(CC1=O)C2(C)C (stereo unspecified) | inactive
76 | COc1ccc(CNC(=O)c2ccc(NS(=O)(=O)c3ccc4[nH]c(=O)[nH]c4c3)cc2)cc1OC | inactive
77 | Cc1nc(N2CCOCC2)c2c(C(=O)NCc3cccc(Cl)c3)c(C)oc2n1 | inactive
78 | Cc1[nH]c(C)c(S(=O)(=O)N2CCC(C)CC2)c1C(=O)N1CCCC1 | inactive

Row | SMILES | Potency
79 | COC(=O)c1sccc1NC(=O)CCC1CCCC1 | inactive
80 | CCc1ccc2c(c1)NC(=O)C2(C)Cc1ccc(OC(F)(F)F)cc1 (stereo unspecified) | 20.6 µM (active)
81 | COC(=O)Cc1csc(Nc2c(C)n(C)n(-c3ccccc3)c2=O)n1 | inactive
82 | O=C(Nc1ccc(F)cc1)c1cccnc1N1CCOCC1 | inactive
83 | Clc1ccc(C[n+]2cc(-c3ccc(Cl)cc3)n3c2CCC3)cc1 | 4.61 µM (active)
84 | COc1ccccc1-n1cnc2cc(C(=O)NCC3CCCO3)ccc21 (stereo unspecified) | inactive
85 | CC(C)NC(=O)/C(C#N)=C\c1ccc(N(C)C)c(Br)c1 | inactive
86 | O=C(/C=C/c1ccccc1)Nc1nnc(SCC(=O)c2ccc3ccccc3c2)s1 | inactive
87 | COc1ccc(C(=O)NNC(=S)NC(=O)c2ccccc2[N+](=O)[O-])cc1 | 18.4 µM (active)
88 | CCCc1ccc(C(=O)[C@@H]2[C@@H](C(C)=O)N3c4ccc(F)cc4C=C[C@@H]3[C@@]23C(=O)Nc2ccccc23)cc1 | 23.1 µM (active)
89 | CCOc1ccc(CNC(=O)CCC(=O)N2CCSc3ccccc32)cc1 | inactive
90 | O=C(Nc1cccnc1Oc1ncnc2cc(Cl)ccc12)c1ccc(F)cc1 | inactive
91 | C/C(N)=C(/C#N)C(=O)COC(=O)c1cc(-c2ccc(C)cc2)nc2ccccc12 | inactive
92 | CC1=Nc2cc(C(=O)N3CCC(C)CC3)ccc2Sc2ccc(Cl)cc21 | 14.6 µM (active)
93 | COc1ccc(Cc2nnc(SC)[nH]c2=O)cc1 | 12.6 µM (active)
94 | CCOC(=O)c1ccc(S(=O)(=O)N(CCO)Cc2cc3cc(OC)c(OC)cc3[nH]c2=O)cc1 | inactive
95 | COC(=O)C1=C(C)NC(=O)CC1c1ccccc1OC (stereo unspecified) | inactive
96 | O=C1CCC/C=C\C[C@@H](CC(=O)N(CCO)Cc2ccccc2)C(=O)NCCO1 | inactive
97 | Cn1cncc1COC(=O)c1ccc(Cl)cc1 | inactive
98 | O=C(CNS(=O)(=O)c1ccc(Br)s1)N1CCN(C(=O)c2ccco2)CC1 | inactive
99 | CCOC(=O)c1ccccc1NC(=O)c1sc2nc(-c3ccc(F)cc3)cn2c1C | inactive
100 | CC(CC(=O)N1CCN(S(=O)(=O)c2ccccc2)CC1)n1cncn1 (stereo unspecified) | inactive
101 | COc1ccc(C2c3ccc(O)cc3Oc3ncn(CCCO)c(=N)c32)cc1OC (stereo unspecified) | inactive
